# Tests used:
# Test in all cases: DAPPL (digital affinity profiling via proximity ligation, sequencing); 10 mM Tris-HCl pH 7.5, 50 mM NaCl, 1 mM DTT, 4% glycerol, room temperature, 30 min; GST-TFs on glutathione beads, 16-mer random dsDNA library, 0.1% formaldehyde crosslink after washing; high values mean tight binding
# Settings in all cases: protein: recombinant; tags: N-terminal GST; dsDNA, one strand shown
# [1] = molecular target: T1, FLI1 (Homo sapiens, UniProt Q01543 1-452)
# T1 sequence: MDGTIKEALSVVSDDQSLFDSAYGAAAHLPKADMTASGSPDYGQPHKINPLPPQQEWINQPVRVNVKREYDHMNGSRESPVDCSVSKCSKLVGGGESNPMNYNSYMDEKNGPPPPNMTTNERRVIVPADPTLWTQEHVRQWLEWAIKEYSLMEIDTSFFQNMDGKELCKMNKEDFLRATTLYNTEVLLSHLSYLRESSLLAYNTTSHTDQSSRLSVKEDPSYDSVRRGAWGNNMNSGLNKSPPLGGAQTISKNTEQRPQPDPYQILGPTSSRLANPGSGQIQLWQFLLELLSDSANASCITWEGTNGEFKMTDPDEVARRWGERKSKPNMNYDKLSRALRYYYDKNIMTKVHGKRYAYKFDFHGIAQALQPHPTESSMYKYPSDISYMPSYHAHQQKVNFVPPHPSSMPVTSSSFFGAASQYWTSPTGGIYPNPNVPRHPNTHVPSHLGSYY
# Method in brief: (§1)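 Yeast served to express human transcription factors as GST fusions, which were then captured on glutathione beads and labelled with DNA barcodes. Pooled with a tag-only sample, they were incubated with 200 nmole of a 16-mer random double-stranded DNA library for 30 min at room temperature in Tris/NaCl/DTT/glycerol buffer, washed, crosslinked with 0.1% formaldehyde, ligated by proximity, amplified by PCR and sequenced. Dividing each hexamer's read frequency for a factor by its frequency for the tag-only sample gives the binding signal.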
# [2] = molecular target: T2, GABPA (Homo sapiens, UniProt Q06546 1-454)
# T2 sequence: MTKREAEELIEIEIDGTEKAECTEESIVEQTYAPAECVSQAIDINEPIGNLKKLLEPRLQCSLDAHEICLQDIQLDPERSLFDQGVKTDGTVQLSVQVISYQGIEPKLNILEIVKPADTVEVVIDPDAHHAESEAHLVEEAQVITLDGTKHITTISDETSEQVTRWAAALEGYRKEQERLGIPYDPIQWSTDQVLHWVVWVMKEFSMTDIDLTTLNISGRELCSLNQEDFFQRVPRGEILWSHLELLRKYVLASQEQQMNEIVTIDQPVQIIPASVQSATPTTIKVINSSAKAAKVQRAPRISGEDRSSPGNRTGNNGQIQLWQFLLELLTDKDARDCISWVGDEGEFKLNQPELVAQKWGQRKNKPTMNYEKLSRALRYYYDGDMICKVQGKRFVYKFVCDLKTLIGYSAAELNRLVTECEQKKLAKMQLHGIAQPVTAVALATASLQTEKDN
# Method in brief: as §1
# [3] = molecular target: T3, ERG (Homo sapiens, UniProt P11308 1-479)
# T3 sequence: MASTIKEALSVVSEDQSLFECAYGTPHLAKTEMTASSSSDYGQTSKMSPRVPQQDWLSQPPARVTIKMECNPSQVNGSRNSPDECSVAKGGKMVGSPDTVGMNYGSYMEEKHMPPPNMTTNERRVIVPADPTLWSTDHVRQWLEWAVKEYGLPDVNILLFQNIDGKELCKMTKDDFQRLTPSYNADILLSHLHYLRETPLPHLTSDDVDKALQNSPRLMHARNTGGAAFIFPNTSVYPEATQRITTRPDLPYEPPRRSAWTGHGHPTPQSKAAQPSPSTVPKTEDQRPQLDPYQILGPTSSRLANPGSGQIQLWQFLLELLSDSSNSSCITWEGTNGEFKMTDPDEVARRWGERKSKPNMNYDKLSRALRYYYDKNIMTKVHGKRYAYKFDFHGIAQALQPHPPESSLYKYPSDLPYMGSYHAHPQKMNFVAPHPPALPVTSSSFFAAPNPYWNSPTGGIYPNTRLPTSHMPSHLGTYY
# Method in brief: as §1
# [4] = molecular target: T4, EHF (Homo sapiens, UniProt Q9NZC4 1-300)
# T4 sequence: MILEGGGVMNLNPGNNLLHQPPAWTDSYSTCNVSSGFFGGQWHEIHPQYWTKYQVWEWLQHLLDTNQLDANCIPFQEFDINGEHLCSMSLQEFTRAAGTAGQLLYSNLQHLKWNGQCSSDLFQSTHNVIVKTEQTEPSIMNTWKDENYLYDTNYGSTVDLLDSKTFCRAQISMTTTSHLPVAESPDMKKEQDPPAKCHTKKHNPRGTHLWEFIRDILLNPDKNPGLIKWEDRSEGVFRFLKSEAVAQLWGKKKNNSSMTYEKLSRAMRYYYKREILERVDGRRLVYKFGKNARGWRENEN
# Method in brief: as §1
# [5] = molecular target: SPIB (Homo sapiens, UniProt Q01892 1-262)
# Method in brief: as §1
# [6] = molecular target: T5, ELK3 (Homo sapiens, UniProt P41970 1-407)
# T5 sequence: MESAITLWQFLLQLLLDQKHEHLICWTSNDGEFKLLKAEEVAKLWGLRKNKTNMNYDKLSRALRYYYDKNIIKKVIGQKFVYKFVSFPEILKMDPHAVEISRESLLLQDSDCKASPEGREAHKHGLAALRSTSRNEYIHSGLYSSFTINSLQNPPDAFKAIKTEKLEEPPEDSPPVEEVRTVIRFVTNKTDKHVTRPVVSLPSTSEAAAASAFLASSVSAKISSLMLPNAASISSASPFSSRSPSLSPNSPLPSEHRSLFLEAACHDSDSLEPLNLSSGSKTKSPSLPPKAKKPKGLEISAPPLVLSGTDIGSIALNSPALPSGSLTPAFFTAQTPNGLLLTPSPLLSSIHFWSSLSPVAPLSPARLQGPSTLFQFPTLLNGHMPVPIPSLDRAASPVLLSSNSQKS
# Method in brief: as §1
# [7] = molecular target: T6, SPIC (Homo sapiens, UniProt Q8N5J4 1-248)
# T6 sequence: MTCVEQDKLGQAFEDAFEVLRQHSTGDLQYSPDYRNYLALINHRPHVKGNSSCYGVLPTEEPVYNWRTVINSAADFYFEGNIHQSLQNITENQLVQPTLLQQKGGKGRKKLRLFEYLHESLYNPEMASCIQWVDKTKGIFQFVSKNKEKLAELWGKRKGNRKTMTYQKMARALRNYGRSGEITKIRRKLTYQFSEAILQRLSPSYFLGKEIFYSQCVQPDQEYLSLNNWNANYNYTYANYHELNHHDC
# Method in brief: as §1
# [8] = molecular target: ELF4 (Homo sapiens, UniProt Q99607 1-663)
# Method in brief: as §1
# [9] = molecular target: T7, ELK4 (Homo sapiens, UniProt P28324-2 1-405)
# T7 sequence: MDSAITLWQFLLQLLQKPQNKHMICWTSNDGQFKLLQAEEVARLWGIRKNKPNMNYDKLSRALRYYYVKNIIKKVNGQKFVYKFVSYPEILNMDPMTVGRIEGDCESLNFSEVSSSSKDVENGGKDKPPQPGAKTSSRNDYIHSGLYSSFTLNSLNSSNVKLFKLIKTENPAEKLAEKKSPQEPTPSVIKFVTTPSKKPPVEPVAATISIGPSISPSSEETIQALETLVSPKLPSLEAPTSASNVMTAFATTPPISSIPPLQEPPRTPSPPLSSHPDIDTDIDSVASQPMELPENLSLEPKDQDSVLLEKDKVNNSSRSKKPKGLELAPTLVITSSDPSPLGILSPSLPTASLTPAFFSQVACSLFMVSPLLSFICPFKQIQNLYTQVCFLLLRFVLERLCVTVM
# Method in brief: as §1
# [10] = molecular target: T8, ERF (Homo sapiens, UniProt P50548 1-548)
# T8 sequence: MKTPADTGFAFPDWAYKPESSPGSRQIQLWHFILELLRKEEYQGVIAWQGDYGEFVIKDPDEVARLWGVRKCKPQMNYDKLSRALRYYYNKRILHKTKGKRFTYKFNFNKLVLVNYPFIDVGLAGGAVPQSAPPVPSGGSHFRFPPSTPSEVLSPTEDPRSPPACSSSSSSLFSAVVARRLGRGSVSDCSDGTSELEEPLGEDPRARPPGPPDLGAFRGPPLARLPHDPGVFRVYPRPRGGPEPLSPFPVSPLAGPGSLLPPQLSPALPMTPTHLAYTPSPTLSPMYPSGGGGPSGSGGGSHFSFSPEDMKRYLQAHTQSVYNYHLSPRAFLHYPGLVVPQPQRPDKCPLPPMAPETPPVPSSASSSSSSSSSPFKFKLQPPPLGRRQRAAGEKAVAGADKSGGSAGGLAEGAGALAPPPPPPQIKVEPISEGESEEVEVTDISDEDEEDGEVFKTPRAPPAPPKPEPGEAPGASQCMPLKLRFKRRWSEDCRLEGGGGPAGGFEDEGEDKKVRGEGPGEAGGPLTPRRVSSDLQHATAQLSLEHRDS
# Method in brief: as §1
# [11] = molecular target: T9, ETV3L (Homo sapiens, UniProt Q6ZN32 1-361)
# T9 sequence: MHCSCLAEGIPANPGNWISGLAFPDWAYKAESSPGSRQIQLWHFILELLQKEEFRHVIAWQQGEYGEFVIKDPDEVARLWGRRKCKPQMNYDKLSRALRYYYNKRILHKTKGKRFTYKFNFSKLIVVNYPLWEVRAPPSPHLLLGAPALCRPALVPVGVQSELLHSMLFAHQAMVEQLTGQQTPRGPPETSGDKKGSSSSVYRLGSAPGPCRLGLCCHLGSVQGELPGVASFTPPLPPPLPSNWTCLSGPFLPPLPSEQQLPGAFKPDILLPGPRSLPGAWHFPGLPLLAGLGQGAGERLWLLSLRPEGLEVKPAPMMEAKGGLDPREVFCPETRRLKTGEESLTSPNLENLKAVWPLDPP
# Method in brief: as §1
# [12] = molecular target: T10, ETS2 (Homo sapiens, UniProt P15036 1-469)
# T10 sequence: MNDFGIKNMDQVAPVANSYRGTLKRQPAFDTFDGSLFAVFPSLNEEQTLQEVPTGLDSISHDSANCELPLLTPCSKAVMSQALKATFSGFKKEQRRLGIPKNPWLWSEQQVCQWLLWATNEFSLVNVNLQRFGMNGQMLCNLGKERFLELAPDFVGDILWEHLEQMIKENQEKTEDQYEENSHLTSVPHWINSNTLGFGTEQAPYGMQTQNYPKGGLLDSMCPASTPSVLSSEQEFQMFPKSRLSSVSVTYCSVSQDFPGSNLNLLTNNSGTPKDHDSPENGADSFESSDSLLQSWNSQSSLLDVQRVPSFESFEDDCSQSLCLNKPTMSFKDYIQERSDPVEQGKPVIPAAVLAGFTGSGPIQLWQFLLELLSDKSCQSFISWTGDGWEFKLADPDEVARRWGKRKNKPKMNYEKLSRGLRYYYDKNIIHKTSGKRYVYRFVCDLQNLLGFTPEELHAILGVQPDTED
# Method in brief: as §1
# [13] = molecular target: T11, ETV7 (Homo sapiens, UniProt Q9Y603 1-341)
# T11 sequence: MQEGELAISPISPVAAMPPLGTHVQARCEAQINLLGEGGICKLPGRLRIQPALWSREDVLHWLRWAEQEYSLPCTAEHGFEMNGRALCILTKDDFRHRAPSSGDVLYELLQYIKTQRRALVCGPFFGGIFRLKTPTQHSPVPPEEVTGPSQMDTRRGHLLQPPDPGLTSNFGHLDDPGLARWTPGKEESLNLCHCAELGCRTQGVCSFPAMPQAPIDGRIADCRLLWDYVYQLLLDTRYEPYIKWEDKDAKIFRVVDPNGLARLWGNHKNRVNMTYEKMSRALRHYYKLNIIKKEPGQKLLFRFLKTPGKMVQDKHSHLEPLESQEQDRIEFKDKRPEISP
# Method in brief: as §1
# [14] = molecular target: ETV6 (Homo sapiens, UniProt P41212 1-452)
# Method in brief: as §1
# Chain of ETV6 (P41212 whole entry): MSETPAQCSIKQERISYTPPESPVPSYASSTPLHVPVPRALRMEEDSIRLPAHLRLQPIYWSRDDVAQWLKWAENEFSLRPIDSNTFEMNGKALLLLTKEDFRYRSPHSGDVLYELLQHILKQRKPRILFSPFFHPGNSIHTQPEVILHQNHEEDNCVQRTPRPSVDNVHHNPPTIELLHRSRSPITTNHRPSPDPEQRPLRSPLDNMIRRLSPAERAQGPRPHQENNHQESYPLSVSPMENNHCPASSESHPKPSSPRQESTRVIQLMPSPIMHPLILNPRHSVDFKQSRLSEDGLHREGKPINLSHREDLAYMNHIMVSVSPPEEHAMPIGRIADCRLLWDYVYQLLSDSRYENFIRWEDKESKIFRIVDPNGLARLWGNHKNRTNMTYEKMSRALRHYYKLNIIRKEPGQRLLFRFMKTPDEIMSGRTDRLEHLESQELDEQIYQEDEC
# Chain of SPIB (Q01892 whole entry): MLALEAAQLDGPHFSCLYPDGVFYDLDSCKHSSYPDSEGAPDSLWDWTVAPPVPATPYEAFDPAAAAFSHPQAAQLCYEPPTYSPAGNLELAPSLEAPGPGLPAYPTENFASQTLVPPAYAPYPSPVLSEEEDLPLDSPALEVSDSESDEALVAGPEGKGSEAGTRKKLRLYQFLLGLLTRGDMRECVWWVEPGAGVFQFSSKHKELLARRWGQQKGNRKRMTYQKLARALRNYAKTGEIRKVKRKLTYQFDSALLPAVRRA
# Chain of ELF4 (Q99607 whole entry): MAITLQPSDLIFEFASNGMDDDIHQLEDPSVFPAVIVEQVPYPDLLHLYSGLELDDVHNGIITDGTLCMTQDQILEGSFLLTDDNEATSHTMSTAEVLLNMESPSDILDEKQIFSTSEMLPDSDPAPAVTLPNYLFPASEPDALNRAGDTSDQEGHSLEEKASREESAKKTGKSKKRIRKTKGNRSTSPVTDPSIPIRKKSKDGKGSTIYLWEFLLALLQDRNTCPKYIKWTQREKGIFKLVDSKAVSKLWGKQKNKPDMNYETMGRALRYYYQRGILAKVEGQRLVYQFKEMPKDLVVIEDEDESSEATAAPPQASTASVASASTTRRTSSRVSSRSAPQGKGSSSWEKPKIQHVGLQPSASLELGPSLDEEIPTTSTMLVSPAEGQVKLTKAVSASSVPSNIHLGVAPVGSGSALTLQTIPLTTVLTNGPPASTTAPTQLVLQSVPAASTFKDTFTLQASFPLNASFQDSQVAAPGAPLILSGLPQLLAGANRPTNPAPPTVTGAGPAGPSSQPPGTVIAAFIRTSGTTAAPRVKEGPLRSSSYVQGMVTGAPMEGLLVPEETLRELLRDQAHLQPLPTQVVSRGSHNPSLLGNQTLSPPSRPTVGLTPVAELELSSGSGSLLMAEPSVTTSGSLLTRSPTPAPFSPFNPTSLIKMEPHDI
sequence,measurement,setting,value
GGTAAC,binding signal,[1],"1.1 fold enrichment (6-mer frequency, TF over GST control)"
same,binding signal,[2],"1.03 fold enrichment (6-mer frequency, TF over GST control)"
same,binding signal,[3],"1.01 fold enrichment (6-mer frequency, TF over GST control)"
same,binding signal,[4],"1.09 fold enrichment (6-mer frequency, TF over GST control)"
same,binding signal,[5],"1.02 fold enrichment (6-mer frequency, TF over GST control)"
same,binding signal,[6],"1 fold enrichment (6-mer frequency, TF over GST control)"
same,binding signal,[7],"1.03 fold enrichment (6-mer frequency, TF over GST control)"
same,binding signal,[8],"1.01 fold enrichment (6-mer frequency, TF over GST control)"
same,binding signal,[9],"1.03 fold enrichment (6-mer frequency, TF over GST control)"
same,binding signal,[10],"1 fold enrichment (6-mer frequency, TF over GST control)"
same,binding signal,[11],"1 fold enrichment (6-mer frequency, TF over GST control)"
same,binding signal,[12],"1.02 fold enrichment (6-mer frequency, TF over GST control)"
same,binding signal,[13],"1.05 fold enrichment (6-mer frequency, TF over GST control)"
same,binding signal,[14],"1.04 fold enrichment (6-mer frequency, TF over GST control)"

# — publication PMC7862700, “An all-to-all approach to the identification of sequence-specific readers for epigenetic DNA modifications on cytosine”
